Experimental findings from ChEMBL document CHEMBL4513216, “Probing the Open Global Health Chemical Diversity Library for Multistage-Active Starting Points for Next-Generation Antimalarials” (ACS Infect Dis, 2020) are described below.

Molecules are shown by their SMILES. Hit rate of the full screen: of about 69,000 compounds, about 8,600 (12%) showed an effect of 50% or more. The sample as a whole holds a higher share of strong results than the screen did.

The test system of this experiment is Plasmodium berghei. Nature of the experiment: Screen against P. berghei liver stage (PbLuc), transformed with Luciferase, at 10uM. It is filed as functional, HepG2. As to conditions: tested at 10 uM.
For `O=C(CCc1ccccc1F)N1CCC(Nc2cccnn2)CC1`, the INHIBITION is on record as 1.78%.

For `CCS(=O)(=O)N1CCOC2(COCCN(C(C)=O)C2)C1` (stereo not drawn), the INHIBITION turned out to be 18.7%.

Turning to `CC(C)N(C)Cc1cc(=O)n2c(n1)CN(S(=O)(=O)C1CC1)CCC2`, the INHIBITION came to 25.6%.

On to `CCC(=O)N1CCc2nc(N3CCOCC3)nc(N(C)C)c2CC1`, for which the INHIBITION turned out to be 45.2%.

Regarding `CN(Cc1ccsc1)C(=O)CNC(=O)N1CCc2ccccc2C1`, the INHIBITION is on record as 54.8%.

For the compound `Cc1cc(C2CCCN(Cc3nnc(Cc4ccccc4)o3)C2)n[nH]1` (stereo not drawn), the INHIBITION amounted to 17%.

As to `CC(C)(O)CCc1cccc(C(=O)NCCC2=CSC3=NCCCN23)c1`, the INHIBITION is 31.2%.

Regarding `COCCO[C@H]1CCN(C(=O)c2ccc[nH]2)[C@H]1Cc1ccncc1`, the INHIBITION was 42.6%.

As to `Cc1cc(N2CCN(C(=O)c3cnn(C(C)C)c3)CC2)nc(N)n1`, the INHIBITION turned out to be -2.73%.

Turning to `CCOc1cc(C(=O)N2CCN(CC)CC2)cc2occc12`, the INHIBITION is 9.32%.

`Cn1cccc1C(=O)N1CCO[C@@H]2CN(Cc3nccs3)C[C@@H]2C1`: the INHIBITION turned out to be -28.5%.

Turning to `Cc1ccc(C)c2c(C)c(C(=O)NCCCn3cnnc3)[nH]c12`, the INHIBITION is recorded as -56.7%.

With `c1cncc(CN2CCN3C[C@H](Oc4cncnc4)C[C@H]3C2)c1`, the INHIBITION was 27.6%.

Consider `CN(C)c1cccc(C(=O)N2CCC(c3n[nH]c(C4CC4)n3)CC2)c1`, for which the INHIBITION was found to be 13.3%.

`CCc1noc(CN2CCN(C(=O)N(C)C)CC2)n1`: the INHIBITION is on record as -27.3%.

Turning to `CC(C)=CCN1C[C@@H]2CC[C@H]1CN(Cc1coc(C)n1)C2`, the INHIBITION worked out at 55%.

`CC(C)n1cnnc1C1CCCN(S(=O)(=O)c2c[nH]cn2)C1` (stereo not drawn): the INHIBITION is 36.3%.

For `CCC(CO)N(Cc1cccs1)C(=O)Cc1ccc(O)cc1` (stereo not drawn), the INHIBITION was 71.1%.

For the compound `CC(=O)N1CCC(c2nccnc2Oc2ccccc2)CC1`, the INHIBITION is 39.2%.

Consider `CCn1nccc1CNC(=O)C1CCC1`, for which the INHIBITION is 21.8%.

For `CN(C)C(=O)[C@H]1C[C@H]2CN(C(=O)NCC3CCCCC3)C[C@@H]1O2`, the INHIBITION is reported as -36%.

As for `Cn1ccnc1S(=O)(=O)C(C(=O)N1CCCCC1)c1ccccc1` (stereo not drawn), the INHIBITION was 28.1%.

Regarding `CCOCC(=O)N1CC[C@H]2O[C@@H](C)C[C@H]2C1`, the INHIBITION is reported as 5.44%.

In the case of `O=C(CCc1ccsc1)Nc1ccnn1C1CCS(=O)(=O)C1` (stereo not drawn), the INHIBITION stood at 54.3%.

As for `N#Cc1ccsc1N1CCC(Sc2ncc[nH]2)C1=O` (stereo not drawn), the INHIBITION is given as 27.6%.

With `CN1CCCc2cc(-c3cncn3CCNC3CCS(=O)(=O)C3)ccc21` (stereo not drawn), the INHIBITION was 32.3%.

Regarding `CCOC(=O)c1cccc(N2CCCC3(CCC(=O)N(C4CC4)C3)C2)n1` (stereo not drawn), the INHIBITION turned out to be 28.7%.

Regarding `COc1ccc(C(=O)NC(CC(=O)O)c2cccs2)c(OC)c1` (stereo not drawn), the INHIBITION is reported as -5.25%.

Consider `Cc1nn(CCO)c(C)c1CN1CCN(C2CCCCC2)C(=O)C1`, for which the INHIBITION is reported as 16.9%.

As to `COc1cc(C(C)=O)ccc1OCCNCc1ccco1`, the INHIBITION is 5.67%.

For the compound `O=C(c1cc(-c2ccco2)cs1)N1CCCC1`, the INHIBITION is listed as -12.2%.

As to `O=C(NCC1CC1)[C@H]1C[C@H]2CN(S(=O)(=O)Cc3ccccc3)C[C@@H]1O2`, the INHIBITION was 43.2%.

`Cc1ccc(F)c(NS(=O)(=O)c2cc3c(c(C(=O)O)c2)OCCO3)c1`: the INHIBITION is on record as 14.1%.

For `Cc1cc(C(=O)N2CCOC(c3nc(C)n[nH]3)C2)[nH]n1` (stereo not drawn), the INHIBITION is 28.5%.

With `O=C(O)c1nnn(-c2ccccc2F)c1-c1ccncc1`, the INHIBITION was determined as 50.7%.

On to `COC1COC2(CCN(C(=O)c3ncccn3)CC2)C1` (stereo not drawn), for which the INHIBITION is 37.8%.

Take `O=C(NC[C@H]1CCCO1)c1ccc(S(=O)(=O)N2C[C@H]3C[C@@H]2CN3)cc1`: the INHIBITION is 30.7%.

`CN(C)Cc1cnn(-c2ccccc2C(=O)N(C)Cc2ccccc2)c1`: the INHIBITION came to -52.6%.

`Cc1ccc(CN2CCN(C3CCCC3)CC2CCO)o1` (stereo not drawn): the INHIBITION came to 50.9%.

On to `O=C(CCC1CCCO1)NCCCC(=O)Nc1ccc(Cl)cc1` (stereo not drawn), for which the INHIBITION is on record as 36.8%.

For the compound `Cc1nc[nH]c1CN(Cc1ccccc1)C1CC(C)(C)NC(C)(C)C1`, the INHIBITION was 6.785%.

On to `Cc1nnsc1-c1nnc2sc(C3CCC3)nn12`, for which the INHIBITION was found to be -13.1%.

As for `COCCNC(=O)CNC(=O)c1nc(Cc2c(Cl)cccc2Cl)no1`, the INHIBITION worked out at 9%.

Regarding `CN(C)c1nccnc1N1CC[C@@]2(O)CCNC[C@H]2C1`, the INHIBITION is on record as 15.8%.

For `O=C1C[C@@H]2CC[C@H](CN1)N2C(=O)CCc1ccc2c(c1)OCO2`, the INHIBITION is 17.6%.

Regarding `CCc1nc2n(n1)CC(NCC(=O)Nc1cc(C)nn1C)CC2` (stereo not drawn), the INHIBITION stood at 5.03%.

As to `Cc1nc(CCNC(=O)c2cc(C(C)C)nn2C)sc1C`, the INHIBITION was found to be 81%.

For the compound `CCCC(C)NCc1cccnc1N1CCN(c2ccccn2)CC1` (stereo not drawn), the INHIBITION was 50.7%.

Regarding `Cc1cnc(N2Cc3cnn(Cc4ccc(F)cc4)c3C2)nc1N(C)C`, the INHIBITION amounted to 77.6%.

With `CCc1nnc2n1CCN(CC(=O)N1CCc3ccccc3C1)C2`, the INHIBITION worked out at 59.7%.

On to `c1csc(-c2nc(CN3CCCCC3Cn3cncn3)cs2)c1` (stereo not drawn), for which the INHIBITION is given as 42%.

In the case of `CCc1cc(NC(=O)C2CCCN(C(=O)NCC(C)C)C2)[nH]n1` (stereo not drawn), the INHIBITION is 19.3%.

`CCC1CN(C(=O)c2csc3nc(-c4ccc(Cl)cc4)cn23)CCN1` (stereo not drawn): the INHIBITION is 56.1%.

In the case of `c1ccc(N2CCN(Cc3cnc(C4CCCCO4)nc3)CC2)cc1` (stereo not drawn), the INHIBITION was determined as 21.1%.

For the compound `N[C@@H]1CCC[C@@H](Oc2ccc(F)cc2Oc2ccccc2)[C@@H]1O`, the INHIBITION was 54.4%.

In the case of `Nc1nnnn1NCc1cccc2ccccc12`, the INHIBITION amounted to 23.4%.

Turning to `O=C(CCn1cncn1)NC1(c2cccc(Br)c2)CCC1`, the INHIBITION is 33.5%.

`COc1c(C2CCCN2CC(=O)Nc2nc(C)cs2)c(C)nn1C` (stereo not drawn): the INHIBITION is given as 31.9%.

Consider `CC(C)(NCC(=O)NCC1CC1)c1ccc2c(c1)OCCO2`, for which the INHIBITION turned out to be -36.3%.

Take `CC(=O)N1CCC2(CC1)CCN(C(=O)c1cccc(C(F)(F)F)c1)C2`: the INHIBITION was 55.5%.

As to `CN(C1CCCN(c2ccccn2)C1)S(=O)(=O)N1CCOCC1` (stereo not drawn), the INHIBITION is listed as 17.85%.

For the compound `COc1ccccc1OC1CN(c2ccncc2)C1`, the INHIBITION is 38.8%.

Regarding `CCOc1cccc(CNC(C)c2ccc(-n3ccnc3)cc2)c1O` (stereo not drawn), the INHIBITION is 47.1%.

With `COCCC(=O)N1C[C@H](C(C)C)[C@@H](N(C)C)C1`, the INHIBITION turned out to be 19.4%.

For the compound `COc1c(C2CCCN2Cc2nc(-c3ccco3)no2)c(C)nn1C` (stereo not drawn), the INHIBITION was found to be -21.8%.

As for `Cc1ncc2c(n1)CN(Cc1nc(-c3ccsc3)no1)CC2`, the INHIBITION is recorded as 21%.

On to `CCn1cnnc1C1CCN(C(=O)c2cnc3ccccc3n2)CC1`, for which the INHIBITION was 21.3%.

As for `CS(=O)(=O)N1C[C@@H]2COC[C@@H](CC(=O)N3CCCCO3)[C@@H]2C1`, the INHIBITION came to 28.2%.
